TbPYK inhibitor: blocks Trypanosoma brucei pyruvate kinase | Potency, µM (series often up to 76.8 µM), for the others: top-dose activity, negative = inhibition, actives largely listed as inhibitors | AID 624173 | Q57TT1 | hit rate 0.12% among 410,000 | TbPYK enzyme, Kinase-Glo Plus ATP luminescence, 45 min; note: potency is the fitted concentration of half-maximal effect; nearly all actives have a fitted effect of over 50% in size
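Luminescent Kinase-Glo Plus end-point after 45 min room-temperature reaction of T. brucei pyruvate kinase started with 130 uM ADP (final). Buffer TEA 50 mM pH 7.2 with KCl, MgCl2, BSA, Tween-20; titration-based qHTS with fitted concentration-effect curves.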
RE007 growth inh: less growth of the S. pombe RE007 Vpr strain. Potency, µM (highest dose often 92.2 µM), without a hit: at the top dose activity change, negative = less growth, most hits filed as inhibitors. hit rate 0.21% among 360,000. AID 651644. S. pombe RE007 Vpr strain, BacTiter-Glo ATP luminescence, 24 h; active = well fitted falling curve with a large enough effect; inconclusive = small, poorly fitted or top-dose-only effect; inactive = no such curve, though single readings can be large or run the other way; note: potency is the fitted concentration of half-maximal effect; nearly all actives have a fitted effect of over 50% in size
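Fission yeast strain RE007, carrying one chromosomally integrated HIV-1 vpr copy, was seeded at OD 0.01 in PMG+AL medium with 23 nL pinned compound. After 24 h at 30 °C and 99% humidity, viability was read by BacTiter-Glo luminescence.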
Sm TGR inh: blocks Schistosoma mansoni thioredoxin glutathione reductase | Q962Y6 | purified TGR, DTNB reduction, TNB absorbance 405 nm | Potency, µM (top dose mostly 114 µM), for inactives: top-dose activity change, negative = inhibition, usual class: inhibitors | hit rate 3% among 360,000; note: potency is the fitted concentration of half-maximal effect; nearly all actives have a fitted effect of over 60% in size
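Kinetic colorimetric format: TGR-catalysed, NADPH-driven DTNB reduction monitored via TNB absorbance. Enzyme dispensed at 20 nM; compound exposure 15 min at room temperature before reaction start.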
FMDV inh: blocks foot and mouth disease virus; FMDV antiviral cell-based qHTS; Potency, µM (top dose mostly 57.9 µM), for the others: at the highest dose activity change, negative = inhibition, actives largely listed as inhibitors; hit rate 1.2% among 410,000; AID 1159524; calls by dose curve; tested in HEK293T cells; note: read-out not given here; potency is the fitted concentration of half-maximal effect; nearly all actives have a fitted effect of over 45% in size
FBPA Giardia inh: inhibitors of Giardia lamblia fructose-1,6-bisphosphate aldolase; AID 2451; purified Giardia FBPA; A8B2U2; Potency, µM (top dose mostly 59.6 µM), for the others: at the highest dose activity, negative = inhibition, usual class: inhibitors; hit rate 0.71% among 290,000; note: potency is the fitted concentration of half-maximal effect; nearly all actives have a fitted effect of over 55% in size
Target sequence (A8B2U2 whole entry, looked up): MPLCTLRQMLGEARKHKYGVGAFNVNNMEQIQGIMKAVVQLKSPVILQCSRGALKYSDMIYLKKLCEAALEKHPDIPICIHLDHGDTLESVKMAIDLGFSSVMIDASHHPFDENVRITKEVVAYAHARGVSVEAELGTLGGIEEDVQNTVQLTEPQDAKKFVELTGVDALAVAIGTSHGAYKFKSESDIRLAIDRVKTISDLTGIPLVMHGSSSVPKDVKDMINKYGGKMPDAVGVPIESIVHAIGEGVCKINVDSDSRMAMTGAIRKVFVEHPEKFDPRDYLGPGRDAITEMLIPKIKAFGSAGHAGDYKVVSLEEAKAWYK
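Giardia FBPA (40 nM reagent) was preincubated 10 min at RT with compound (up to 57.5 uM final), then substrate plus GAPDH/TPI/NAD/arsenate coupling system with diaphorase/resazurin was added; resorufin fluorescence (525/598 nm) was read after 20 min.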
HCMV antiviral: inhibitors of human cytomegalovirus; HFF cells, HCMV-luciferase reporter, 72 h; stronger effect = lower value; activity change, negative = inhibition, % at 57.5 µM; AID 1259415; hit rate 4.5% among 410,000; in the data active = activity change below about -60%; inconclusive = no clear call, values can overlap the other calls; inactive = above about -39%
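Two compound doses tested in HFFs infected with HCMV-luciferase, MOI 1 PFU/cell, 72 h at 37C. Lysate luminescence read with OneGlo; data normalized against buffer-only and 10uM Salinomycin inhibitor controls.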
Starred values were filed as active, the others as inactive; ? = inconclusive; . = not tested or not shown; + = active, no number; [ ] = another dose, or the depositor's remark. The list is not random: actives were taken first. Their share in the collection is about 7.7%. Unless noted, calls come from the whole dose curve; as a rule, active = well fitted curve in the direction sought with a large enough effect; inconclusive = small, poorly fitted or top-dose-only effect, or another doubt; inactive = no such curve, though single readings can be large; an effect the other way counts as inactive or inconclusive. % is set by controls: 0 for no effect and ±100 for the full control effect.

SMILES	TbPYK inhibitor	RE007 growth inh	Sm TGR inh	FMDV inh	FBPA Giardia inh	HCMV antiviral
C[C@H](NC(=O)[C@@H]1Cc2ccccc2CN1C(=O)OC(C)(C)C)C(=O)NCc1ccco1	-3%	9%	40µM*	0%	.	-25
CC(C)(C)c1ccc(S(=O)(=O)N2CCC(Oc3ccc(-n4cnnn4)cc3)CC2)cc1	-2%	.	2%	-25%	.	-25
Cc1c(O)ccc2c(CN(C)Cc3ccccc3)cc(=O)oc12	1%	-6%	1%	-17%	9%	-67*
O=C(Nc1ccc(OC(=O)N2CCCCC2)cc1)N1CCOCC1	-3%	-15%	-4%	?	2%	+
Clc1cccc(-c2nc3ccccn3c2Nc2ccc3c(c2)OCCO3)c1	2%	.	0%	-4%	.	-104*
Cc1ccc(Cl)cc1NC(=O)Cn1nnc2sc3c(c2c1=O)CCC(C(C)(C)C)C3 (configuration not stated)	0%	.	6%	-18%	.	-30
Fc1ccc(Br)cc1C1C=C(c2ccc(Br)cc2)Nc2nnnn21 (configuration not stated)	1%	.	-24%	-14%	.	-10
COCCNC(=O)C(=O)Nc1c2c(nn1-c1ccccc1)CS(=O)(=O)C2	1%	.	2%	-10%	.	-3
Cc1cc(C(=O)CSc2cccc[n+]2[O-])c(C)n1-c1ccc(Br)cc1	.	.	-1%	.	-4%	.
CC1Cn2cc(C(=O)Nc3cccc(C(F)(F)F)c3)c(=O)c3c(Cl)ccc(c32)O1 (configuration not stated)	2%	.	3%	-13%	.	10
c1ccc2sc(Sc3ncnc4sccc34)nc2c1	0%	-9%	-7%	1%	-5%	155
COc1cccc(NC(=O)CSc2nc3cc(OC)c(OC)cc3c3nc(-c4ccccc4)nn23)c1	3%	.	38%	-4%	.	2
Cc1ccc(Cn2cc(CCC(=O)NC3CCCCC3)c3ccccc32)cc1	-1%	.	4%	-15%	.	?
COc1cc(NC(=O)CC(C)n2ccnc2)cc(OC)c1 (configuration not stated)	0%	-14%	1%	-5%	-10%	-37
CC(C)(C)c1ccc(OCCCCCCN2CCNCC2)cc1	0%	22%	.	-13%	.	?
CCOc1ccc(NC(=O)CN(C)C(=O)c2cc(C)on2)cc1OCC	-3%	-6%	0%	16%	.	30
COc1ccc(NS(=O)(=O)c2ccc(NC(=S)NC(=O)c3cccc(F)c3)cc2)nn1	5%	0%	45µM*	33%	-20%	-6
CCN(CC)C(=O)Cn1c(=O)nc(-c2ccccc2F)c2cc(Cl)ccc21	0%	.	6%	1%	.	16
COC(=O)c1ccccc1NC(=O)c1nc(-c2ccc(Cl)cc2)n2c1CCCCC2	0%	.	-3%	0%	.	8
COc1cc(/C=N/n2c(-c3ccccc3)n[nH]c2=S)ccc1O	6.3µM*	-7%	4%	-12%	?	-12
CCOc1cccc(N)c1	-4%	-16%	-9%	-24%	.	.
O=C1CCCCc2sc(Br)c([N+](=O)[O-])c2N1	3%	-1%	0.79µM*	?	-2%	-27
COc1ccccc1N1CCN(Cc2cc(C)c(C)cc2O)CC1	-3%	-17%	-1%	?	-3%	-20
Cc1c(N2C(=O)/C(=C\c3ccc(N(C)C)cc3)N(C)C2=S)c(=O)n(-c2ccccc2)n1C	-16%	-14%	-10%	-19%	-5%	-65*
Fc1ccc(-n2c(-c3ccco3)nc3nc4ccccc4nc32)cc1	-1%	-6%	0%	-7%	0%	2
SMILES	TbPYK inhibitor	RE007 growth inh	Sm TGR inh	FMDV inh	FBPA Giardia inh	HCMV antiviral
Cc1cccn2c(=O)c(C=O)c(N3CCCCC3)nc12	-1%	6%	-15%	-9%	19%	?
COc1ccc(N2CCN(C(=O)c3cc4c(=O)n(Cc5cccnc5)ccc4nc3C)CC2)cc1	4%	.	0%	-14%	.	-31
Cc1ccc(O)c(C(CC(=O)NCC2(c3ccccc3)CCCC2)c2ccccc2)c1 (configuration not stated)	3%	.	-3%	?	.	-99*
Cc1cc(Cn2cnc3c2C[C@@H](C(=O)O)N(C(=O)C(c2ccccc2)c2ccccc2)C3)ccc1N(C)C	.	.	.	-16%	0%	.
CC(C)C(=O)NC(c1cccc([N+](=O)[O-])c1)c1ccc2cccnc2c1O (configuration not stated)	-8%	-19%	-28%	-11%	?	-105*
Cc1ccc(-n2nc(C(=O)N3CCC(C)CC3)c(=O)n(C)c2=O)cc1	1%	.	-5%	-11%	.	-3
COc1ccc(CC(=O)Nc2ccc3c(c2)OCO3)cc1S(=O)(=O)N1CCOCC1	-6%	-2%	6%	3%	5%	4
Cc1ccnc(SC2CC(=O)N(c3ccc([N+](=O)[O-])cc3)C2=O)n1 (configuration not stated)	0%	-16%	22µM*	6%	-8%	14
Cc1ccc(S(=O)(=O)c2cc(O)ccc2O)cc1C	-17%	-1%	4µM*	81%	-10%	-28
OCCN1CCN(Cc2cc(Cl)c3cccnc3c2O)CC1	-7%	-4%	45µM*	-10%	?	-33
Cc1cccc2nc(-c3cccnc3)c(NCCC(C)C)n12	1%	-11%	-12%[57.1 µM]	-26%	-10%	-30
CCCNC(=O)c1cnn2c(C)c(Cc3c(C)cc(C)cc3C)c(C)nc12	-3%	.	5%	?	.	?
CC1=C(C#N)C(=O)NC(=O)/C1=C/c1ccc(-c2ccc(S(N)(=O)=O)cc2)o1	?	4%	8.9µM*	-9%	4%	-31
C=CCNC(=S)NNC(=O)c1ccc(C)c(Cl)c1	-7%	4%	.	34%	5%	22
CCC[C@H]1[C@@H](NS(=O)(=O)c2ccc(C)cc2)CC[C@@]23CCCN2C(=O)CCC[C@@H]13	.	.	.	.	.	-103*
CC(C)NC(=O)c1cn(C2CCCN(C(=O)c3cc4ccccc4oc3=O)C2)nn1 (configuration not stated)	.	.	.	-11%	.	.
O=S(=O)(CCSc1nc2ccccc2s1)c1nc2ccccc2s1	1%	-28%	0.1µM*	8.9µM*	-9%	-85*
CC1Cc2ccccc2N1C(=O)CSc1nc2c(c(=O)n(C)c(=O)n2C)n1Cc1ccccc1 (configuration not stated)	2%	-11%	10%	-12%	-4%	-97*
CCCN(CC(=O)Nc1ccccc1C)C(=O)c1ccc(-c2ccc([N+](=O)[O-])cc2)o1	-29%	6%	6.3µM*	?	.	-33
Cc1nnc(NC(=O)c2ccc(S(=O)(=O)N3CC(C)CC(C)C3)cc2)o1 (configuration not stated)	1%	30%	1%	0%	-5%	-21
Cc1c(Cl)cccc1NC(=O)c1cnc2sc(N3CCCC3)nn2c1=O	3%	.	34%	-8%	.	-23
COC(=O)c1c(NC(=O)CCS(=O)(=O)c2ccccc2)sc2c1CCN(C)C2	-8%	-5%	?	-8%	-15%	-90*
O=C(Nc1ccc(Cl)cc1)Nc1ccccc1Sc1ncc([N+](=O)[O-])s1	-28%	-24%	4.5µM*	-13%	-19%	?
